# Test results taken from PubChem BioAssay AID1159580 (chemical genetic matrix, 2015).
# Several values for one entry are separate records, joined by “and”; a condition that tells them apart may be missing. Identical values can stand only once. About 2,000 (36%) of roughly 5,500 compounds were called active. Roughly 18% stayed inconclusive and do not appear here. The list shows a part of the results. Unmarked numbers belong to inactive results. Rule as the data show it: active = normalized growth mostly below about 0.91 (no sharp cut-off); inconclusive = no clear call, values can overlap the other calls; inactive = mostly above about 0.92.
# Assay: chemical genetic growth profiling, strain panel (AID 1159580);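 also: tested at 20 µM; growth read once vehicle control cultures reached saturation at 30 °C; 1 = growth at the plate median or of vehicle wells; lower values mean less growth of the strain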
# Details: S. cerevisiae deletion strains, growth OD
smiles,measurement,setting,value
O=c1c(O)c(-c2ccc(O)c(O)c2)oc2cc(O)ccc12,normalized growth,"locus YAL013W, strain DEP1, stronger effect = lower value",0.836 (active)
same,normalized growth,"locus YAL021C, strain ccr4, stronger effect = lower value",1
same,normalized growth,"locus YAL026C, strain drs2, stronger effect = lower value",0.965
same,normalized growth,"locus YAL030W, strain snc1, stronger effect = lower value",1
same,normalized growth,"locus YBL061C, strain skt5, stronger effect = lower value",0.964
same,normalized growth,"locus YBR009C, strain hhf1, stronger effect = lower value",1.01
same,normalized growth,"locus YBR021W, strain FUR4, stronger effect = lower value",0.961
same,normalized growth,"locus YBR023C, strain chs3, stronger effect = lower value",0.961
same,normalized growth,"locus YBR171W, strain sec66, stronger effect = lower value",0.977
same,normalized growth,"locus YBR229C, strain ROT2, stronger effect = lower value",0.993
same,normalized growth,"locus YBR231C, strain swc5, stronger effect = lower value",0.921
same,normalized growth,"locus YBR279W, strain paf1, stronger effect = lower value",0.983
same,normalized growth,"locus YCL011C, strain gbp2, stronger effect = lower value",0.982
same,normalized growth,"locus YCL016C, strain dcc1, stronger effect = lower value",0.977
same,normalized growth,"locus YCL029C, strain bik1, stronger effect = lower value",0.988
same,normalized growth,"locus YCL069W, strain vba3, stronger effect = lower value",1.01
same,normalized growth,"locus YCR088W, strain abp1, stronger effect = lower value",1
same,normalized growth,"locus YDL005C, strain med2, stronger effect = lower value",0.987
same,normalized growth,"locus YDL035C, strain GPR1, stronger effect = lower value",0.864
same,normalized growth,"locus YDL040C, strain nat1, stronger effect = lower value",1
same,normalized growth,"locus YDL074C, strain BRE1, stronger effect = lower value",0.742 (active)
same,normalized growth,"locus YDL101C, strain DUN1, stronger effect = lower value",0.98
same,normalized growth,"locus YDL134C, strain PPH21, stronger effect = lower value",0.955
same,normalized growth,"locus YDL185W, strain tfp1, stronger effect = lower value",0.972
same,normalized growth,"locus YDL192W, strain arf1, stronger effect = lower value",0.946
same,normalized growth,"locus YDR001C, strain nth1, stronger effect = lower value",1
same,normalized growth,"locus YDR069C, strain doa4, stronger effect = lower value",0.904
same,normalized growth,"locus YDR101C, strain arx1, stronger effect = lower value",0.957
same,normalized growth,"locus YDR137W, strain rgp1, stronger effect = lower value",0.978
same,normalized growth,"locus YDR150W, strain NUM1, stronger effect = lower value",0.946
same,normalized growth,"locus YDR159W, strain sac3, stronger effect = lower value",0.934
same,normalized growth,"locus YDR162C, strain NBP2, stronger effect = lower value",0.831 (active)
same,normalized growth,"locus YDR195W, strain ref2",0.969
same,normalized growth,"locus YDR297W, strain sur2, stronger effect = lower value",0.966
same,normalized growth,"locus YDR318W, strain mcm21, stronger effect = lower value",0.927
same,normalized growth,"locus YDR334W, strain swr1, stronger effect = lower value",0.981
same,normalized growth,"locus YDR335W, strain msn5, stronger effect = lower value",0.995
same,normalized growth,"locus YDR388W, stronger effect = lower value",0.974
same,normalized growth,"locus YDR392W, strain spt3, stronger effect = lower value",0.845
same,normalized growth,"locus YDR502C, strain sam2, stronger effect = lower value",0.915 (active)
same,normalized growth,"locus YEL003W, strain gim4, stronger effect = lower value",0.961
same,normalized growth,"locus YEL037C, strain rad23, stronger effect = lower value",0.988
same,normalized growth,"locus YEL061C, strain CIN8 (second series), stronger effect = lower value",0.996
same,normalized growth,"locus YEL061C, strain CIN8, stronger effect = lower value",0.95
same,normalized growth,"locus YER015W, strain faa2, stronger effect = lower value",0.974
same,normalized growth,"locus YER016W, strain bim1, stronger effect = lower value",0.989
same,normalized growth,"locus YER110C, stronger effect = lower value",0.982
same,normalized growth,"locus YER111C, strain swi4, stronger effect = lower value",0.97
same,normalized growth,"locus YER155C, strain BEM2 (second series), stronger effect = lower value",0.89
same,normalized growth,"locus YER155C, strain BEM2, stronger effect = lower value",1.02
same,normalized growth,"locus YER167W, strain BCK2, stronger effect = lower value",0.9 (active)
same,normalized growth,"locus YFR010W, strain ubp6, stronger effect = lower value",0.96
same,normalized growth,"locus YGL078C, strain dbp3, stronger effect = lower value",0.988
same,normalized growth,"locus YGL086W, strain mad1, stronger effect = lower value",0.905 (active)
same,normalized growth,"locus YGL167C, strain pmr1, stronger effect = lower value",0.972
same,normalized growth,"locus YGL173C, strain kem1, stronger effect = lower value",0.938
same,normalized growth,"locus YGL227W, strain vid30, stronger effect = lower value",0.994
same,normalized growth,"locus YGL240W, strain doc1, stronger effect = lower value",1.03
same,normalized growth,"locus YGL248W, strain PDE1, stronger effect = lower value",0.923
same,normalized growth,"locus YGL253W, strain hxk2, stronger effect = lower value",0.969
same,normalized growth,"locus YGR078C, strain PAC10, stronger effect = lower value",0.756 (active)
same,normalized growth,"locus YGR135W, strain pre9, stronger effect = lower value",0.85 (active)
same,normalized growth,"locus YGR229C, strain SMI1, stronger effect = lower value",0.372 (active)
same,normalized growth,"locus YGR252W, strain gcn5, stronger effect = lower value",0.873
same,normalized growth,"locus YHR013C, strain ard1, stronger effect = lower value",0.94
same,normalized growth,"locus YHR027C, strain rpn1, stronger effect = lower value",0.988
same,normalized growth,"locus YHR030C, strain SLT2, stronger effect = lower value",0.899 (active) and 0.324 (active)
same,normalized growth,"locus YHR079C, strain IRE1 (second series), stronger effect = lower value",0.978
same,normalized growth,"locus YHR079C, strain IRE1, stronger effect = lower value",0.381 (active)
same,normalized growth,"locus YHR094C, strain hxt1, stronger effect = lower value",1.01
same,normalized growth,"locus YHR129C, strain ARP1, stronger effect = lower value",0.861 (active)
same,normalized growth,"locus YHR142W, strain chs7, stronger effect = lower value",0.982
same,normalized growth,"locus YHR200W, strain rpn10, stronger effect = lower value",0.938
same,normalized growth,"locus YIL066C, strain RNR3, stronger effect = lower value",0.846 (active)
same,normalized growth,"locus YIL073C, strain SPO22, stronger effect = lower value",0.851
same,normalized growth,"locus YIL125W, strain kgd1, stronger effect = lower value",0.967
same,normalized growth,"locus YIR030C, strain dcg1, stronger effect = lower value",1.01
same,normalized growth,"locus YJL092W, strain hpr5, stronger effect = lower value",0.995
same,normalized growth,"locus YJL095W, strain BCK1 (second series), stronger effect = lower value",0.981
same,normalized growth,"locus YJL095W, strain BCK1, stronger effect = lower value",0.743 (active) and 0.428 (active)
same,normalized growth,"locus YJL115W, strain asf1, stronger effect = lower value",0.998
same,normalized growth,"locus YJL129C, strain trk1, stronger effect = lower value",0.966
same,normalized growth,"locus YJL134W, strain LCB3, stronger effect = lower value",1
same,normalized growth,"locus YJL154C, strain vps35, stronger effect = lower value",0.999
same,normalized growth,"locus YJL164C, strain tpk1, stronger effect = lower value",0.985
same,normalized growth,"locus YJL166W, strain qcr8, stronger effect = lower value",0.986
same,normalized growth,"locus YJL168C, strain set2, stronger effect = lower value",0.985
same,normalized growth,"locus YJL187C, strain SWE1 (second series), stronger effect = lower value",0.915
same,normalized growth,"locus YJR043C, strain POL32, stronger effect = lower value",0.778 (active)
same,normalized growth,"locus YJR066W, strain TOR1, stronger effect = lower value",0.59 (active)
same,normalized growth,"locus YJR075W, strain HOC1, stronger effect = lower value",0.83 (active)
